From PubChem
FBPA Giardia inh: blocks Giardia fructose-bisphosphate aldolase activity. purified Giardia FBPA. Potency, µM (doses to about 59.6 µM), actives largely listed as inhibitors. A8B2U2. hit rate 0.71% among 290,000. AID 2451; further: nearly all actives have a fitted effect of over 55% in size
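Giardia FBPA (40 nM reagent) was preincubated 10 min at RT with compound (up to 57.5 uM final), then substrate plus GAPDH/TPI/NAD/arsenate coupling system with diaphorase/resazurin was added; resorufin fluorescence (525/598 nm) was read after 20 min.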
LmPK inh: blocks Leishmania mexicana pyruvate kinase activity | Q27686 | purified LmPK, Kinase-Glo ATP luminescence, 1 h | Potency, µM (series often up to 57.5 µM), usual class: inhibitors | hit rate 0.37% among 290,000
Target sequence (Q27686 whole entry, looked up): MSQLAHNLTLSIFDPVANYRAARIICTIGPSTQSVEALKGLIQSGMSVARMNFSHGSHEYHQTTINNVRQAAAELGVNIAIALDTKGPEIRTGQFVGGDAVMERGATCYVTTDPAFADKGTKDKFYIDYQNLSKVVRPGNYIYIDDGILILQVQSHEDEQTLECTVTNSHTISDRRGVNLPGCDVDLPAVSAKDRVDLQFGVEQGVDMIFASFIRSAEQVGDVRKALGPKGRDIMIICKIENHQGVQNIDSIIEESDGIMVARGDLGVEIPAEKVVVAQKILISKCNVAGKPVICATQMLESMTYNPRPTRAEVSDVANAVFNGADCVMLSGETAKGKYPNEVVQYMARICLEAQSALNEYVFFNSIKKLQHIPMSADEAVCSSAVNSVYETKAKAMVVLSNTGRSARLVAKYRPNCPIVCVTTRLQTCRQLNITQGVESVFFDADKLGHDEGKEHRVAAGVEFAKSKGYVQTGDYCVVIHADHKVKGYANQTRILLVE
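Kinase-Glo luminescence read after 1 h RT reaction of 0.1 nM LmPK with 0.5 mM PEP and 0.1 mM ADP. Activity scaled between uninhibited and enzyme-free controls.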
Cycloheximide cs: counter-screen hit for Shiga toxin inhibitors, cycloheximide; cell reporter, cycloheximide protein synthesis inhibition counterscreen; max response, %; hit rate 12% among 300,000; AID 2314; in the data active means max response mostly above about 13%, no sharp cut-off; inactive means mostly below about 14%; further: read at 38.3 µM for the half of the compounds with a filed dose
Shiga inhibitor: blocks Shiga toxin action in Vero cells | Vero cells, Shiga toxin protein synthesis inhibition reporter | inhibition, % at 38.7 µM | hit rate 9.2% among 290,000 | AID 2315; in the data active means inhibition mostly above about 28%, no sharp cut-off; inactive means mostly below about 43%
TbPYK inhibitor: blocks Trypanosoma brucei pyruvate kinase; Q57TT1; TbPYK enzyme, Kinase-Glo Plus ATP luminescence, 45 min; Potency, µM (series often up to 76.8 µM), hits mostly inhibitors; hit rate 0.12% among 410,000; AID 624173; further: nearly all actives have a fitted effect of over 50% in size
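Quantitative HTS: titrated library compounds versus trypanosomal pyruvate kinase in TEA buffer (pH 7.2) containing KCl, MgCl2, BSA and Tween-20. Reactions were initiated with ADP, 130 uM final. Kinase-Glo Plus luminescence was read after 45 min at RT.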
Sm TGR block: inhibitors of Schistosoma mansoni thioredoxin glutathione reductase; hit rate 3% among 360,000; Potency, µM (doses to about 114 µM), most hits filed as inhibitors; purified TGR, DTNB reduction, TNB absorbance 405 nm; Q962Y6; AID 485364; further: nearly all actives have a fitted effect of over 60% in size
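First, TGR (20 nM dispensed) and NADPH were mixed with compound. Second, a 15 min room-temperature incubation followed. Third, further NADPH and then DTNB were added to start the reaction. Finally, TNB absorbance was monitored kinetically.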
A number is an active result; i = inactive; ? = inconclusive; nt = no result given; [ ] = remark or other dose. Only a selection was taken, and hits are over-represented in it overall. Unless noted, the call rests on the fitted dose curve; in most records, active means well fitted curve in the direction sought with a large enough effect; inconclusive means small, poorly fitted or top-dose-only effect, or another doubt; inactive means no such curve, though single readings can be large; an effect the other way counts as inactive or inconclusive.

SMILES	FBPA Giardia inh	LmPK inh	Cycloheximide cs	Shiga inhibitor	TbPYK inhibitor	Sm TGR block
O=C1c2ccc([N+](=O)[O-])cc2NC(c2ccco2)N1/N=C/c1ccco1 (stereo not drawn)	i	i	15	31	i	40µM
O=C(Nc1ccc2nn(-c3ccc(Cl)cc3)nc2c1)c1cc2ccccc2o1	nt	nt	nt	nt	i	i
CC(=O)c1cccc(NC(=O)C2CCCC2)c1	i	i	i	i	i	i
O=C(/C=C/c1c(Cl)cccc1Cl)Nc1ccncc1	i	i	13	i	i	i
COc1cccc(CNC(=O)c2ccc(C(=O)NCc3cccc(OC)c3)cc2)c1	nt	i	i	i	i	i
COc1ccc(N2CCN(C(=O)CN3C(=O)NC(C)(C4CC4)C3=O)CC2)cc1 (stereo not drawn)	nt	nt	nt	nt	i	i
O=C(N/N=C/c1ccccc1Cl)c1n[nH]c2c1CCCC2	i	?	92.1	54.5	?	i
CCn1nc2cc(C(=O)NCCc3cccs3)ccc2c1OC	i	i	40	75	i	i
COc1cccc(C(=O)/C=C/Nc2ccc(S(=O)(=O)Nc3cccc(C(C)=O)c3)cc2)c1	i	i	57.0	96.7	i	i
COc1ccc(N/C=C\C(=O)c2ccc3c(c2)OCO3)cc1OC	i	i	66.5	24.5	i	i
Cc1c([N+](=O)[O-])cc(C(=O)Nc2ccc3ncccc3c2)cc1[N+](=O)[O-]	i	i	i	nt	i	i
CCOc1ccc(C(=O)Nc2ccc(C(=O)OCc3cc(=O)n4c(C)csc4n3)cc2)cc1	nt	nt	nt	nt	i	i
CCOC(=O)c1[nH]c(C=O)c(C(=O)OCC)c1C	i	i	i	i	i	i
Cc1nn2c(N)c(-c3ccccc3)cnc2c1-c1ccccc1	i	i	17	i	i	i
CC(=O)N1CCc2cc(CNC(=O)Nc3cc(Cl)ccc3C)ccc21	nt	nt	nt	nt	i	i
Cc1ccc(-c2nsc(SCC(=O)NCC3CCCO3)n2)cc1 (stereo not drawn)	i	i[11.5 µM]	i	56	i	i
Cc1ccccc1Nc1nc(N)nc(CSc2nnc(-c3ccccc3)n2C)n1	i	i	18.1	i	i	i
CCCCn1c(SCC(=O)Nc2ccc(OC)cc2)nc2ccc(N3CCOCC3)cc2c1=O	?	i	i	i	nt	28µM
O=C(O)C1CCCCC1C(=O)NCc1ccccc1 (stereo not drawn)	i	i	i	i	i	i
CCNC(=O)COC(=O)c1cc(-c2ccco2)nc2ccccc12	i	i	i	i	i	16µM
COc1cccc(OCCSc2nnc3sc4ccccc4n23)c1	16µM	i	40	21	i	i
CCOC(=O)[C@@H](NC(=O)/C=C/[C@H]1O[C@@H](n2ccc(=O)[nH]c2=O)[C@H](O)[C@@H]1O)C(C)C	nt	nt	nt	nt	i	nt
Cc1ccc(-c2nn(-c3ccccc3)cc2C(=O)Nc2ccc(C(=O)O)cc2)cc1	i	i	21	48	i	i
COc1ccccc1CNC(=O)CCCN1C(=O)CSc2c1c(C)nn2-c1ccccc1	nt	nt	nt	nt	i	i
COc1ccc(C(NC(=O)/C=C/c2ccco2)c2ccc(OC)cc2)cc1	i	i	i	i	i	10µM
SMILES	FBPA Giardia inh	LmPK inh	Cycloheximide cs	Shiga inhibitor	TbPYK inhibitor	Sm TGR block
COc1ccc(NC(=O)Cn2cnc3c(nc4n3CCCCC4)c2=O)c(OC)c1	nt	nt	nt	nt	i	i
CSc1ccc(/C=C2/C(C)=C(CC(=O)O)c3cc(F)ccc32)cc1	i	nt	i	i	i	nt
COCCNC(=O)/C(C#N)=C\c1ccc(CNS(=O)(=O)c2ccc(C)cc2)o1	i	i	i	i	i	nt
Cc1cccc(-n2ncc(C(=O)NCc3ccccn3)c2C2CCN(C(=O)OC(C)(C)C)CC2)c1	nt	nt	nt	nt	i	i
COc1ccc(CNc2ccnc(-c3ccccc3Cl)n2)c(OC)c1	i	nt	nt	nt	nt	nt
O=C(NC1CCN(C(=O)c2cccs2)CC1)c1ccccc1	i	i	i	i	i	i
Cc1ccc(-c2nc(NCc3cccnc3)c3ccccc3n2)cc1	i	i	14.5	i	i	i
Cc1noc(C)c1-c1nccc(N2CCNCC2)n1	i	nt	nt	nt	nt	nt
N#Cc1ccc(N2C(=O)[C@@H]3C(C(=O)c4cnccn4)=NN[C@@H]3C2=O)cc1	?	i	i	i	i	8.9µM
COc1ccc(NC(=O)c2c(NC(=O)C(F)(F)F)sc3c2CCCCC3)cc1	nt	nt	nt	nt	i	i
